Test results published in paper PMC7819943, “Rice protein-binding microarrays: a tool to detect cis-acting elements near promoter regions in rice”.
Over roughly 68,000 sequences, “fluorescence intensity (a.u.)” has its median near 9,100; the highest 2% begin near 16,000. This excerpt belongs to a sample that is enriched for the highest values.

Target: OsWRKY34 (Oryza sativa, UniProt Q0JBA9 1-250)
Assay: protein-binding microarray (RPBM); PBS, 2% BSA, 51.3 ng/ul salmon testes DNA, 50 uM zinc acetate, 200 nM TF, 25 C, 1 h; high values mean tight binding
Details: protein: recombinant; tags: N-terminal polyhistidine and DsRed monomer fusion (pET32a); label: CyDye5-dUTP incorporated in the synthesized complementary strand; 3' TTTTT single-stranded linker to array surface; dsDNA, one strand shown
How it was run: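 For the binding signal, per-feature fluorescence intensity was read in arbitrary units on an Axon 4000B scanner. Before scanning, a 2% BSA-blocked custom Agilent array made double-stranded with Cy5-dUTP was washed after 1 h at 25 °C with 200 nM protein and 50 µM zinc acetate. The proteins were Ni–NTA-purified transcription factors with N-terminal polyhistidine and DsRed fusions, expressed in E. coli BL21-CodonPlus.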

Chain of OsWRKY34 (Q0JBA9 entry or part of it): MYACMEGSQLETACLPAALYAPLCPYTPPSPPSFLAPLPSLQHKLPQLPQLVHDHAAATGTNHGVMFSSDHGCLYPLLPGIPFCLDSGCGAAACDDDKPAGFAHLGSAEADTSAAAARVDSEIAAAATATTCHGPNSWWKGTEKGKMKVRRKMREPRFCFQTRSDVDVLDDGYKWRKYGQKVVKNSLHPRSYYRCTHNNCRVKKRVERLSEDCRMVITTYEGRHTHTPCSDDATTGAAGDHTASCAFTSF

Sequence	binding signal
TTTTTCTTTTTATTGTCTTGTTCTCGTGCGTGTTGAAAAACGGAGTCACCTAGTGCAG	20300 fluorescence intensity (a.u.)
TTTTAAAACTGCTGGGATTTTGCTTTCTGTTTCTTCAATGCGGAGTCACCTAGTGCAG	10900 fluorescence intensity (a.u.)
ATATCATGTTTATTATCTTGTTATTTTGGATTAAAATATGCGGAGTCACCTAGTGCAG	9720 fluorescence intensity (a.u.)
GTTGCCCTTTTGCTCCTGTTGTCTTCTCCGCTCCTGTCGTCGGAGTCACCTAGTGCAG	9800 fluorescence intensity (a.u.)
ATGTAAGTCATTCTAGCATTTTTTACATTCATATTGATGTCGGAGTCACCTAGTGCAG	9380 fluorescence intensity (a.u.)
TTACCGATGCGACCTGTCCCTGTCACTCCCGCCTCGGTAACGGAGTCACCTAGTGCAG	9060 fluorescence intensity (a.u.)
GACCTGAAGTTCTCGTTGTGTTGGCCTGCGTTTTTATCTGCGGAGTCACCTAGTGCAG	16800 fluorescence intensity (a.u.)
GCTTCTTCCGTTGCAATTCCATTCTCCTCTCTCTCCTGCTCGGAGTCACCTAGTGCAG	11400 fluorescence intensity (a.u.)
CATTCTTGTCTGTAGCTTATTTGTTCGTGTTCATTAGTTTCGGAGTCACCTAGTGCAG	13500 fluorescence intensity (a.u.)
ACTAGTTGAAGGAGTTGGGGCTATAAATGGGTGGTGCTATCGGAGTCACCTAGTGCAG	10900 fluorescence intensity (a.u.)
GCCATTCTATAGGAGGTGGTGGGGAGGGTTTCGTGCTCCTCGGAGTCACCTAGTGCAG	10800 fluorescence intensity (a.u.)
CCGGGTTCCTGTTTTTTCAACGCATGCACACTTTAATCTACGGAGTCACCTAGTGCAG	9290 fluorescence intensity (a.u.)
GTGGTGTAGTGGGAGCGGCCGAGATGGGGCGTCGACGGGGCGGAGTCACCTAGTGCAG	8770 fluorescence intensity (a.u.)
TTTGACACCGTTGACTTTTTAGTACGTATTTGATCATTCGCGGAGTCACCTAGTGCAG	33800 fluorescence intensity (a.u.)
TTTTCTTTCCTTTATTATTTTCTTTATCCTTTTTTTCTCCCGGAGTCACCTAGTGCAG	9250 fluorescence intensity (a.u.)
ATTCCGCGCGCCGCCGCCGTCGCCGCCGCCGACGTCGCCGCGGAGTCACCTAGTGCAG	8920 fluorescence intensity (a.u.)
ACACCGTTGACTTTTTAGTACGTATTTGACCATTCGTCTTCGGAGTCACCTAGTGCAG	36700 fluorescence intensity (a.u.)
GCTGTAGAAATTTCTCCTTCTTTGTTAAATGTATGTCTTTCGGAGTCACCTAGTGCAG	9540 fluorescence intensity (a.u.)
TTGGATTGCAGTGGGGCGGACGGCGGTGGGCGGGGCTTCTCGGAGTCACCTAGTGCAG	27600 fluorescence intensity (a.u.)
CTAAATATTTGACGCCGTTGACTTTTTAAAACATGTTTGACGGAGTCACCTAGTGCAG	30500 fluorescence intensity (a.u.)
ATCTACTACTATTCTACTCTACTCGCAAGTCTCACAAACACGGAGTCACCTAGTGCAG	8740 fluorescence intensity (a.u.)
GTTGACTTTTTTTCACATGTTTGACCATTCATCTTATTCACGGAGTCACCTAGTGCAG	13400 fluorescence intensity (a.u.)
CTCTCCTCTCTTCTCGAGCGCGGCGGCGGTGGTGGGGAGGCGGAGTCACCTAGTGCAG	14300 fluorescence intensity (a.u.)

Sequence	binding signal
TTTCAGAGCTATTTGGCCTTTAATACACTTTCCTATTAAGCGGAGTCACCTAGTGCAG	8710 fluorescence intensity (a.u.)
TGCTTGTACAGTTTCCGGTTTCTTTGCCATTTCGTTTACACGGAGTCACCTAGTGCAG	20000 fluorescence intensity (a.u.)
CTGTTGACTATCCATGCCATTTTTACCGATTAGTCTATCTCGGAGTCACCTAGTGCAG	13800 fluorescence intensity (a.u.)
ATATTGTTGACTTTTTAGCACATGTTTAACCGTTCATCTTCGGAGTCACCTAGTGCAG	19600 fluorescence intensity (a.u.)
ACTTTTTTTCTCAATCTGTGCTCTTTCACGTGTTTGACTTCGGAGTCACCTAGTGCAG	11400 fluorescence intensity (a.u.)
ACTTAATCCATTTTCTTTTCTTCTCCTATTTTTCCATCAACGGAGTCACCTAGTGCAG	9970 fluorescence intensity (a.u.)
TTTTGTGTATGTTTCGGTGGGAATTTGAGGGTTGTGTTTTCGGAGTCACCTAGTGCAG	14200 fluorescence intensity (a.u.)
GACTTACTTTATTGTCTACAGTACTTTAAGCACAACTTTTCGGAGTCACCTAGTGCAG	8360 fluorescence intensity (a.u.)
AGGCGAGCGAGGCGGGTGGGCGGGGAGCGAACCAACGACGCGGAGTCACCTAGTGCAG	8840 fluorescence intensity (a.u.)
TTTTTTTTTCATCGATGCTTATTTTTTCAGCCTTTACTTTCGGAGTCACCTAGTGCAG	8640 fluorescence intensity (a.u.)
ATAAAACAAATGATCAAACGTTGAATAAAAAGTCAACGGCCGGAGTCACCTAGTGCAG	11100 fluorescence intensity (a.u.)
CCATCGGTACCATCTGTTTCGTCTACTTCCTTTGTAATCTCGGAGTCACCTAGTGCAG	9150 fluorescence intensity (a.u.)
CTTCTCTTTGTTTTCTTGTTTGCTTGCTTGGTGTAAAGAACGGAGTCACCTAGTGCAG	16100 fluorescence intensity (a.u.)
CAAAATCCTTTTTCTTTTTTTCATTTTTTCTGTGCTTTTTCGGAGTCACCTAGTGCAG	8680 fluorescence intensity (a.u.)
CGTTGACTTTTTCTTACATGTTTGACCATTCGTCTTATTTCGGAGTCACCTAGTGCAG	35300 fluorescence intensity (a.u.)
TAGCTCACATCGTTTTACGTATCTTCCCAATCTCCTGATCCGGAGTCACCTAGTGCAG	8950 fluorescence intensity (a.u.)
CAACCCCTTACTTCATCACCTACTCATGTCAACACATAGCCGGAGTCACCTAGTGCAG	8850 fluorescence intensity (a.u.)
CAGCACCAACGTTCTCTTCGGCCGATTCGGCGATTGCATCCGGAGTCACCTAGTGCAG	8930 fluorescence intensity (a.u.)
TGGTGTCTCATAATTCTCTACATGGTATCAAATACTGGTTCGGAGTCACCTAGTGCAG	9610 fluorescence intensity (a.u.)
GTGAAGTGTGGTTTAAAAATGGTTGCCTGGTCACTTTATCCGGAGTCACCTAGTGCAG	9020 fluorescence intensity (a.u.)
GTATGTGCCACGTCATCCAAAACCGGCCACAATACTGTCGCGGAGTCACCTAGTGCAG	8130 fluorescence intensity (a.u.)
ATAGATGACGCCGTTGATTTTTTCTCATATGTTTGACCATCGGAGTCACCTAGTGCAG	11600 fluorescence intensity (a.u.)
